# PubChem BioAssay (EPA / NIEHS)
# Several values for one entry are separate records, joined by “and”; a condition that tells them apart may be missing. Identical values can stand only once. Results filed as inconclusive are left out. A structure can be active in one record and inactive in another. Activity calls are given as the source filed them. Rule for the calls: active = hit-call score of the fitted dose curve at least 0.9, where 1 is the maximum; inconclusive = response in the unintended direction; inactive = score below 0.9.
# Tests used:
# [1] = target: Luciferin 4-monooxygenase (Photinus pyralis) (UniProt P08659); assay: CCTE_Simmons_QuantiLum_inhib_2: CCTE's Firefly Luciferase Inhibition Assay, Simmons Lab (AID 2283767);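 for AC50: potency for inhibitors that lower luciferase luminescence relative to DMSO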
# In short: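 Eight-point titrations of each chemical, 5 nM–87.5 uM final in 0.5% DMSO, were run in three biological replicates against recombinant luciferase for 30 min at 37C. Bioluminescence signal loss, read on reagent injection, gave the inhibition endpoint.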
# [2] = ACEA_AR_agonist_AUC_viability: ACEA Biosciences xCELLigence Real-Time Cell Analysis on Androgen Receptor Agonism for Viability (AID 2283775);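 for AC50: viability read 80 hours after compound addition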
# In short: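 Viability endpoint from xCELLigence impedance in 22Rv1 prostate cells at 80 h. Eight-point series, 100 uM maximum final.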
# [3] = ACEA_AR_antagonist_AUC_viability: ACEA Biosciences xCELLigence Real-Time Cell Analysis on Androgen Receptor Antagonism for Viability (AID 2283776);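 note: 22Rv1 human prostate cancer cells growing on impedance electrode plates; area under impedance growth curve at 80 h after dosing as viability; hits lower the growth signal relative to DMSO meaning cytotoxicity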
# In short: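 Viability endpoint from label-free cell-index monitoring: 22Rv1 cultures treated with an eight-point 1:4 dilution series starting at 100 uM final, AUC at 80 h fitted against DMSO.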
# [4] = ArunA_CellTiter_hNC: Viability Assessment in the ArunA Biomedical's Oris Neural Crest (hNC) Cell Migration Assay (AID 2283752)
# In short: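 Cytotoxicity endpoint run alongside the migration assay: neural crest cells on Matrigel, 60,000 per well, preincubated 16 h at 37C, treated 72 h; CellTiter Aqueous One signal loss relative to DMSO.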
# [5] = ArunA_Migration_hNP: ArunA Biomedical's Oris Neuroprogenitor (hNP) Cell Migration Assay (AID 2283754)
# In short: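 Readout is calcein-AM fluorescence (ex494/em517) of cells migrating into the detection zone, relative to DMSO. hNP1 cells (H9-derived) grown on Matrigel behind stoppers 16 h, then stoppers pulled and chemical applied 72 h; cytochalasin D as control.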
# [6] = ArunA_Migration_hNC: ArunA Biomedical's Oris Neural Crest (hNC) Cell Migration Assay (AID 2283755)
# In short: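 Calcein-AM fluorescence (ex494 nm/em 517 nm) in the stopper-defined detection zone quantifies migration of hNC cells after 72 h chemical exposure; 60,000 cells/well plated on Matrigel with LIF and bFGF, 16 h pre-incubation. DMSO baseline.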
# [7] = ArunA_NOG_NeuriteLength: ArunA Biomedical's Neurite Outgrowth (NOG) Assay for Neurite Length (AID 2283757)
# In short: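 Total neurite length per neuron, from traced βIII-tubulin-labelled processes longer than 10 um on viable Hoechst-gated cells, was scored as decrease from DMSO. Cells were hESC (H9)-derived neurons given 48 h chemical exposure immediately after seeding.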
# [8] = ArunA_NOG_NeuritesPerNeuron: ArunA Biomedical's Neurite Outgrowth (NOG) Assay for Neurites Per Neuron (AID 2283758)
# In short: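 Differentiated human H9-derived neurons exposed to chemicals for 48 h from seeding, then stained with Hoechst and βIII-tubulin/DyLight 488. Automated imaging counted neurites (processes >10 um) per valid neuron; loss of signal versus DMSO scored.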
# [9] = ArunA_NOG_BranchPointsPerNeurite: ArunA Biomedical's Neurite Outgrowth (NOG) Assay for Branch Points Per Neurite (AID 2283759)
# In short: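 Automated image analysis traced neurites (processes >10 um) from valid cell bodies after Hoechst and βIII-tubulin staining. hNN cells from H9 embryonic stem cells, 48 h exposure. Fitted bidirectionally against DMSO.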
# [10] = ArunA_CellTiter_hNP: Viability Assessment in the ArunA Biomedical's Oris Neural Crest (hNC) Cell Migration Assay (AID 2283753)
# In short: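 Viability read with CellTiter 96 Aqueous One after 72 h chemical exposure of human hNP1 neuroprogenitors, which were plated on Matrigel in LIF/bFGF medium 16 h beforehand. Endpoint fitted in positive direction relative to DMSO.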
# [11] = ArunA_NOG_NucleusCount: ArunA Biomedical's Neurite Outgrowth (NOG) Assay for Nucleus Count (AID 2283756)
# In short: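 Viable neuron count, from Hoechst nuclei passing size and intensity gates, imaged at 20x on differentiated H9-derived human neurons. Exposure lasted 48 h from seeding; activity was scored relative to DMSO.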
# [12] = target: zebrafish Estrogen Receptor (ESR1), esr1 (gene 259252) (UniProt P57717); assay: ATG_zfER1_XSP1: Attagene TRANS-FACTORIAL Multi-Species (XSP1) HepG2 Assay for zebrafish Estrogen Receptor (ESR1) (AID 2283772)
# In short: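 HepG2 cells transiently transfected with a GAL4-UAS reporter and chimeric zebrafish ER-Gal4, dosed 24 h with 3 nM 6-alpha-fluorotestosterone present. Reporter mRNA measured by RT-PCR and capillary electrophoresis; gain of signal versus DMSO.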
# [13] = tested on: zebrafish Estrogen Receptor (ESR2B), gene 317733; assay: ATG_zfER2b_XSP1: Attagene TRANS-FACTORIAL Multi-Species (XSP1) HepG2 Assay for zebrafish Estrogen Receptor (ESR2B) (AID 2283773)
# In short: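 Medium contained 3 nM 6-alpha-fluorotestosterone. Reporter mRNA induction by exogenous zebrafish ER2b-Gal4 chimera was read 24 h post-dose in transiently transfected HepG2 cells, using RT-PCR, fluorescent labelling, HpaI digestion and capillary electrophoresis.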
# [14] = tested on: frog Estrogen Receptor (ESR2), gene 100174814; assay: ATG_frER2_XSP1: Attagene TRANS-FACTORIAL Multi-Species (XSP1) HepG2 Assay for frog Estrogen Receptor (ESR2) (AID 2283774)
# In short: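 Reporter mRNA from a multiplexed TRANS system, measured by RT-PCR with fluorescent labelling and capillary electrophoresis, 24 hours after chemical exposure. Human HepG2 liver cells carried exogenous frog ER-Gal4 chimera; medium included 3 nM 6-alpha-fluorotestosterone; increases versus DMSO analysed.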
# [15] = tested on: frog Estrogen Receptor (ESR1), gene 398734; assay: ATG_frER1_XSP1: Attagene TRANS-FACTORIAL Multi-Species (XSP1) HepG2 Assay for frog Estrogen Receptor (ESR1) (AID 2283777)
# In short: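 HepG2 cells transiently transfected with GAL4-UAS reporter units and frog ER–Gal4 chimera were dosed for 24 h with 3 nM 6-alpha-fluorotestosterone present. Reporter mRNA was measured by RT-PCR and capillary electrophoresis; gain of signal fitted versus DMSO.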
# [16] = tested on: zebrafish Estrogen Receptor (ESR2A), gene 317734; assay: ATG_zfER2a_XSP1: Attagene TRANS-FACTORIAL Multi-Species (XSP1) HepG2 Assay for zebrafish Estrogen Receptor (ESR2A) (AID 2283778)
# In short: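 Reporter transcripts were quantified by RT-PCR, 6-FAM labelling, HpaI digestion and capillary electrophoresis after 24 h dosing. The cells were HepG2 transiently carrying a zebrafish ER2a–Gal4 construct plus multiplexed UAS reporters; medium contained 3 nM 6-alpha-fluorotestosterone.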
# [17] = tested on: Thyroperoxidase (TPO), gene 445522; assay: CCTE_Simmons_GUA_TPO: CCTE's Guaiacol Assay for Thyroperoxidase (TPO) Inhibition, Simmons Lab (AID 2283750)
# In short: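 Porcine thyroid microsomes (25 ug) in 200mM potassium phosphate, preincubated 30 s at 37C with compound (8 concentrations, 5 nM–87.5 uM) and 35mM guaiacol; 1mM H2O2 starts reaction. Absorbance change at 450nm over first 80 s; loss of signal versus DMSO, three replicates.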
# [18] = tested on: chicken Androgen Receptor (AR), gene 422165; assay: ATG_chAR_XSP1: Attagene TRANS-FACTORIAL Multi-Species (XSP1) HepG2 Assay for chicken Androgen Receptor (AR) (AID 2283768)
# In short: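 Reporter mRNA read by RT-PCR with fluorescent labelling and capillary electrophoresis 24 h after chemical dosing of transiently transfected HepG2 cells. Chicken AR-Gal4 chimera, partially stimulated with 3 nM 6-alpha-fluorotestosterone; activity fitted upward relative to DMSO.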
# Luciferin 4-monooxygenase (Photinus pyralis), sequence (P08659 whole entry, looked up): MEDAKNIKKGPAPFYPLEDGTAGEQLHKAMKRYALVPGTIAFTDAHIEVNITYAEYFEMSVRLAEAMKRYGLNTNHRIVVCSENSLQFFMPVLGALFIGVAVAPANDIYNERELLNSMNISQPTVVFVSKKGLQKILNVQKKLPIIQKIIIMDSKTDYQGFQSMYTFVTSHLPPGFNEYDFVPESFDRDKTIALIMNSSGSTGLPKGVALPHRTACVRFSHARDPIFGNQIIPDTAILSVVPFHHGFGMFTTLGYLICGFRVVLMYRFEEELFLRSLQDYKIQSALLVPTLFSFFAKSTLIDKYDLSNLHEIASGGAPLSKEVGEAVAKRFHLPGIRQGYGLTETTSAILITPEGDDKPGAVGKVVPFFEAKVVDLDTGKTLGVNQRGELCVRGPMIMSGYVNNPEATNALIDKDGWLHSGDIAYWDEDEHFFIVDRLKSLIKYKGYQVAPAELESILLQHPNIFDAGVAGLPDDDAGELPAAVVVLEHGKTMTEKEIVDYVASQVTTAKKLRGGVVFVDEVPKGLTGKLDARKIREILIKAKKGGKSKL
# zebrafish Estrogen Receptor (ESR1), esr1 (gene 259252), sequence (P57717 whole entry, looked up, the tested form may be a part): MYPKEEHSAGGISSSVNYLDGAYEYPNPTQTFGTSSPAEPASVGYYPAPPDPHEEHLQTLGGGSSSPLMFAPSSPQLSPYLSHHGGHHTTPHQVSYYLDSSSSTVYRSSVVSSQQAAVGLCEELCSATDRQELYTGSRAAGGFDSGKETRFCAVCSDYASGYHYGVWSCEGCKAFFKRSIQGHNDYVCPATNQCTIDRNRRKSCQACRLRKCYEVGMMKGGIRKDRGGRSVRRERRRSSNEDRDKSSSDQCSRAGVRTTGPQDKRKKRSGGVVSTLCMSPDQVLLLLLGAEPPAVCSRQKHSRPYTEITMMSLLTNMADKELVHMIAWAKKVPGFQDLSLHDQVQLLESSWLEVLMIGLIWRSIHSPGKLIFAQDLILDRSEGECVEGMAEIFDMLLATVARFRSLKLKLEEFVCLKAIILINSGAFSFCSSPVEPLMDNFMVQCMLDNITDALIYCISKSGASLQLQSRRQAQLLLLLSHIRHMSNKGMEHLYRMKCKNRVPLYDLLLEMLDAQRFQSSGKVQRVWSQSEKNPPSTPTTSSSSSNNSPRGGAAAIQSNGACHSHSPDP
smiles,measurement,setting,value
CCOC(=O)[C@]1(c2ccccc2)Oc2ccccc2[C@@H]1N,outcome,[1],inactive
same,AC50,[2],69.4 µM (active)
same,AC50,[3],65 µM (active)
c1ccc(NNc2ccccc2)cc1,AC50,[1],20.4 µM (active)
Nc1cc(Cl)cc(C(=O)O)c1Cl,outcome,[1],inactive
same,outcome,[2],inactive
same,outcome,[3],inactive
Cc1ccc(N)c(N)c1,AC50,[1],0.334 µM (active)
same,AC50,[3],50 µM (active)
N#CC(Br)(Br)C(N)=O,outcome,[1],inactive
same,outcome,[2],inactive
same,outcome,[3],inactive
O=P(OCCCl)(OCCCl)OCCCl,outcome,[4],inactive
same,outcome,[5],inactive
same,outcome,[6],inactive
same,outcome,[7],inactive
same,outcome,[8],inactive
same,outcome,[9],inactive
CN(C)c1ccc(C(=O)c2ccc(N(C)C)cc2)cc1,AC50,[1],11.6 µM (active)
same,AC50,[2],9.27 µM (active)
same,AC50,[3],9.62 µM (active)
CO[C@@H]1[C@H](OC(=O)NC(=O)CCl)CC[C@]2(CO2)[C@H]1[C@@]1(C)O[C@@H]1CC=C(C)C,AC50,[4],1.63 nM (active) and 120 nM (active)
same,AC50,[10],0.00608 µM (active)
same,outcome,[10],inactive
same,outcome,[5],inactive
same,AC50,[6],22.8 nM (active) and 5 µM (active)
same,outcome,[11],inactive
same,outcome,[7],inactive
same,outcome,[8],inactive
same,outcome,[9],inactive
same,outcome,[1],inactive
same,AC50,[2],0.00152 µM (active)
same,AC50,[3],3.27 µM (active)
Clc1ccc(C(c2ccc(Cl)cc2)C(Cl)Cl)cc1,outcome,[12],inactive
same,AC50,[13],7.14 µM (active)
same,AC50,[14],6.82 µM (active)
same,AC50,[2],21.3 µM (active)
same,AC50,[3],18.1 µM (active)
same,AC50,[15],8.6 µM (active)
same,AC50,[16],17.8 µM (active)
Cc1cc(N=Nc2ccccc2C)ccc1N,AC50,[1],3.76 µM (active)
same,AC50,[2],66.1 µM (active)
same,AC50,[3],42.2 µM (active)
CCC12COCN1COC2,outcome,[2],inactive
same,outcome,[3],inactive
Nc1ccc(Oc2ccc(N)cc2)cc1,AC50,[17],0.366 µM (active)
same,outcome,[2],inactive
same,outcome,[3],inactive
Clc1ccc(Cl)c(Cl)c1,outcome,[4],inactive
same,outcome,[5],inactive
same,outcome,[11],inactive
same,outcome,[8],inactive
same,outcome,[9],inactive
same,outcome,[3],inactive
Cc1cccc(N)c1N,AC50,[1],35.7 µM (active)
same,outcome,[3],inactive
COC(=O)Nc1nc2ccccc2[nH]1,outcome,[1],inactive
same,AC50,[2],50 µM (active)
same,AC50,[3],17 µM (active)
CCCCOC(=O)c1ccccc1C(=O)OCc1ccccc1,outcome,[1],inactive
same,outcome,[18],inactive
same,AC50,[12],26.6 µM (active)
same,AC50,[13],6.82 µM (active)
same,AC50,[14],9.27 µM (active)
same,AC50,[2],50 µM (active)
same,AC50,[3],24.7 µM (active)
same,AC50,[15],7.32 µM (active)
same,AC50,[16],7.24 µM (active)
